# From PubChem BioAssay (EPA / NIEHS)
# Calls of active or inactive are those of the source. Rule for the calls: active = hit-call score of the fitted dose curve at least 0.9, where 1 is the maximum; inactive = score below 0.9.
# Read-out: Thrombomodulin, THBD (gene 7056)
# Assay: BSK_3C_Thrombomodulin: BioMAP Diversity Plus: 3C Assay for Thrombomodulin Biomarker Activity (AID 2283029)
# Details: primary human endothelial cells (HUVEC); actives raise or lower the signal
# Experimental: BSK_3C is a cell-based, multiplexed-readout assay that uses umbilical vein endothelium, a human vascular primary cell, with measurements taken at 24 hours after chemical dosing in a 96-well plate.BSK_3C_Thrombomodulin is an assay component measured in the BSK_3C assay. It measures Thrombomodulin antibody related to regulation of gene expression using ELISA technology.Data from the assay component BSK_3C_Thrombomodulin was analyzed into 1 assay endpoint. This assay endpoint, BSK_3C_Thrombomodulin, was analyzed with bidirectional fitting relative to DMSO as the negative control and baseline of activity. Using a type of binding reporter, gain or loss-of-signal activity can be used to understand changes in the signaling as they relate to the gene THBD. Furthermore, this assay endpoint can be referred to as a primary readout, because this assay has produced multiple assay endpoints where this one serves a signaling function. To generalize the intended target to other relatable targets, this assay endpoint is annotated to the gpcr intended target family, where the subfamily is rhodopsin-like receptor.
# The levels of cell surface (or secreted, indicated by the prefix "s") biomarker endpoints were measured by ELISA. Overt cytotoxicity to cells in confluent adherent cultures (all systems other than the BT system) was assessed by measuring total protein levels using sulforhodamine B (SRB) staining in parallel cultures at the time of biomarker measurements, indicated as SRB endpoints. For proliferation assays for adherent cell types, individual cell types are cultured at sub-confluence and relative cell numbers quantified by SRB staining at time points optimized for each system (48 h: 3C and CASM3C systems; 72 h: BT and HDF3CGF systems; 96 h: SAg system). SRB was performed by staining cells with 0.1% SRB after fixation with 10% TCA and reading wells at 560 nm.Viability and proliferation of PBMC (T cells) was quantified by Alamar Blue reduction for the SAg and BT systems. For PBMC viability (referred to as PBMC Cytotoxicity within the assay endpoint names), cells were plated (75,000/well in a 96-well plate) and then chemical samples added for 1 h before addition of activators, SEB and TSST-1 (20 ng/mL final concentration each). Cells were incubated for 90 h. Then, Alamar Blue (20 uL/well) (Invitrogen, Cat DAL1100) was added for 6 h, and the plates were read with a fluorescence microplate reader at 546/580 nm (excitation/emission). For PBMC proliferation, cells were plated and activated as above but incubated for only 16 h prior to addition of Alamar Blue. Plates were read after 6 h.
SMILES,AC50,outcome
OCC(CO)n1cnc(-c2ccc(F)cc2)c1-c1ccnc(Oc2ccccc2)n1,2.28 µM (active),
CCCC[C@H]1CN(CC2CCOCC2)C(=O)OC12CCN(C1(C)CCN(C(=O)c3c(C)ncnc3C)CC1)CC2,,inactive
N[C@@H](Cc1c[nH]c2ccccc12)C(=O)O,,inactive
CC(C)NCC(O)c1ccc(O)c(O)c1 (stereo not given),,inactive
Cc1occc(=O)c1O,,inactive
CCCCCCCC(=O)OC,,inactive
O=C(N[C@@H](c1ccccc1)[C@@H]1CCCCN1)c1cccc(C(F)(F)F)c1Cl,,inactive
C/C=C/C=C/C(=O)O,,inactive
CC(C)c1cccc(C(C)C)c1,,inactive
Cc1cc(SC2=C(O)C[C@@](CCc3ccc(N)cc3)(C(C)C)OC2=O)c(C(C)(C)C)cc1CO,,inactive
CCCCCCC(C=O)=Cc1ccccc1,,inactive
O=C(O)c1cccnc1,,inactive
CCC(C)N(C)C(=O)c1cc2ccccc2c(-c2ccccc2Cl)n1 (stereo not given),,inactive
CC(=O)CC(c1ccccc1)c1c(O)c2ccccc2oc1=O (stereo not given),,inactive
CC(C)(C)c1ccccc1,,inactive
COc1ccc(OC(F)(F)F)cc1CN[C@H]1CCCN[C@H]1c1ccccc1,17.8 µM (active),
CCCCC(CC)COP(=O)(OCC(CC)CCCC)OCC(CC)CCCC (stereo not given),,inactive
CCOCCOCCO,,inactive
Cc1ccc(C(C)(C)C)c(O)c1,31.3 µM (active),
CCCCCCC(CCCCCCCCCCC(=O)OCC(COC(C)=O)OC(C)=O)OC(C)=O (stereo not given),,inactive

SMILES,AC50,outcome
CN(C)C(=O)NC1(c2ccccc2)CCN(CC[C@@]2(c3ccc(F)c(F)c3)CN(C(=O)c3ccccc3)CCO2)CC1,,inactive
CC(C)COC(=O)CCCCC(=O)OCC(C)C,,inactive
CCCCC(CC)CO (stereo not given),,inactive
CN(C)C(=O)NC1(c2ccccc2)CCN(CCC[C@]2(c3ccc(Cl)c(Cl)c3)CCCN(C(=O)c3ccccc3)C2)CC1,,inactive
O=C(NS(=O)(=O)/C=C/c1cccs1)c1ccc(F)cc1Br,,inactive
CC(=O)OC1CC(C)OC(C)O1 (stereo not given),,inactive
CC1=C(C)S(=O)(=O)CCS1(=O)=O,,inactive
Nc1nc(=S)c2[nH]cnc2[nH]1,,inactive
NC=O,,inactive
CCN(CC)CCOc1ccc(C(=C(Cl)c2ccccc2)c2ccccc2)cc1,5.39 µM (active),
S=c1[nH]c2ccccc2s1,,inactive
O=C(Oc1ccccc1)c1cccc(C(=O)Oc2ccccc2)c1,,inactive
O=C1O[C@H]([C@H](O)CO)C(O)=C1O,,inactive
CN(C)CCCN(C)CCCN(C)C,,inactive
CCc1nc(N)nc(N)c1-c1ccc(Cl)cc1,,inactive
O=C1c2c(O)cccc2Cc2cccc(O)c21,,inactive
CS(=O)(=O)c1ccc([C@@H](C[C@H]2CCC(=O)C2)C(=O)Nc2cnccn2)cc1Cl,,inactive
CCCCOC(=O)CCCCC(=O)OCCCC,,inactive
COC(=O)CCC(=O)OC,,inactive
Cc1cc(Cc2ccc(N)c(C)c2)ccc1N,,inactive
